A word on the inhibition: it is the change of the read-out against control, counted positive when it falls.

Results on 14 molecules are retold here after PubChem BioAssay.

Assay [1] is described as follows: inhibitors of TNFa-induced NFkB p65 translocation, primary screen, imaging, HUVEC, MLSMR starter and 10KST1 sets (AID 438;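 active = inhibition above 20% together with a positive visual image hit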;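 note: compound added about 3h40 before a 20 min TNFalpha stimulation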;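 for inhibition: signal is the nuclear over cytoplasmic p65 intensity ratio per well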). To be noted: HUVEC TNFa-induced p65 nuclear translocation; cell count: measured here: nuclei count (cytotoxicity indicator), at 2.08 µM; inhibition: at 2 µM, stronger effect = higher value, 0% TNFa-plus-vehicle, 100% no-TNFa wells.
The nature of assay [2]: reduction of polyQ htt aggregates in cells – imaging, exon1htt(103Q)mCFP cells, high-content imaging, primary screen (AID 483;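 active = visual image review flags a hit and inhibition of aggregation exceeds 20%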;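 note: compound exposure lasted 3 days before fixation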;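 for nuclei count: percent of the per-plate median nuclei count of sample wells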). To be noted: exon1htt(103Q)mCFP cell line, aggregate imaging, at 2 µM; inhibition of aggregation: stronger effect = higher value; nuclei count: measured here: cell count, toxicity.
A short description of assay [3]: endothelial E-selectin expression blockers – imaging, HUVEC, immunofluorescence, MLSMR starter and 10KST1 sets, primary screen (AID 487;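 active = visually confirmed hit in the image check and inhibition above 20%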;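 for inhibition: signal is fraction of cell area covered by stained E-selectin grains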;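 for nuclei count: 100% = median nuclei count of all wells on the same plate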). To be noted: HUVEC TNFalpha-induced E-selectin immunofluorescence imaging, at 2 µM; inhibition: stronger effect = higher value; nuclei count: measured here: cell number, toxicity.
For assay [4], the target named is Voltage-gated potassium channel subunit beta-2 (Rattus norvegicus) (UniProt P62483). The assay can be described thus: inhibitors of rat Kvbeta2 reductase activity – biochemical, NADPH fluorescence, primary screen (AID 622;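 active = fluorescence slope higher than the sample average by over 3 SD, cut at about -0.22 in these data, passing the limit was not always enough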;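 note: slope of raw intensity against log time taken from 70 to 1610 s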). To be noted: recombinant KvBeta, 4-cyanobenzaldehyde reduction, at 10 µM, stronger effect = higher value.
Assay [5] has the same target. Nature of the assay: enhancers of rat Kvbeta2 NADPH turnover – biochemical, NADPH fluorescence, primary screen (AID 623;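 active = NADPH fluorescence slope more negative than the mean of all samples by about 3 SD, 99.7% confidence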;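 note: fluorescence intensity change per second fitted from 20 to 320 s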). To be noted: Recombinant KvBeta, NADPH fluorescence decrease slope, 10 min; at 10 µM; stronger effect = lower value.
The target of assay [6] is Alpha-2C adrenergic receptor (Homo sapiens) (UniProt P18825). The assay can be described thus: compounds altering alpha2C-coupled GIRK flux – cell-based, HEK293 alpha2C/GIRK1/2, thallium flux, primary screen (AID 624;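 active = fluorescence slope after compound addition differing from the mean of all screened samples at 99.7% confidence, in either direction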;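 note: slope of fluorescence ratio to pre-addition baseline per second over 15 to 24 s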). To be noted: thallium flux BTC fluorescence, at 10 µM, actives lie on both sides.
Assay [7] can be described thus: blockers of RIG-like receptor reporter activation – cell-based, Sendai virus stimulus, luciferase, 10K MLSCN set, TLR/RLR signaling modifier project, primary screen (AID 602276).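 Note: firefly luciferase from ISG56 promoter only with Renilla not read in this screen; 0% = Sendai virus plus DMSO and 100% = medium plus DMSO without virus.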 To be noted: HEK293 RL24 IRF3 luciferase reporter, at 10 µM, stronger effect = higher value.
Assay [8] can be described thus: TLR3 IRF3 reporter activation blockers – cell-based, poly I:C stimulus, luciferase, 10K MLSCN set, primary screen (AID 602277;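 active = inhibition of the reporter signal at or above 50%; inactive = inhibition below 50%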). To be noted: HEK293-TLR3 RL24 IRF3 luciferase reporter, at 10 µM, stronger effect = higher value.

SMILES strings stand for the structures. The source made the active and inactive calls.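 Rule for the calls, unless noted: active = inhibition at or above 50% at 10 µM; inactive = inhibition below 50%.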

Chain of Alpha-2C adrenergic receptor (Homo sapiens) (P18825 whole entry, looked up): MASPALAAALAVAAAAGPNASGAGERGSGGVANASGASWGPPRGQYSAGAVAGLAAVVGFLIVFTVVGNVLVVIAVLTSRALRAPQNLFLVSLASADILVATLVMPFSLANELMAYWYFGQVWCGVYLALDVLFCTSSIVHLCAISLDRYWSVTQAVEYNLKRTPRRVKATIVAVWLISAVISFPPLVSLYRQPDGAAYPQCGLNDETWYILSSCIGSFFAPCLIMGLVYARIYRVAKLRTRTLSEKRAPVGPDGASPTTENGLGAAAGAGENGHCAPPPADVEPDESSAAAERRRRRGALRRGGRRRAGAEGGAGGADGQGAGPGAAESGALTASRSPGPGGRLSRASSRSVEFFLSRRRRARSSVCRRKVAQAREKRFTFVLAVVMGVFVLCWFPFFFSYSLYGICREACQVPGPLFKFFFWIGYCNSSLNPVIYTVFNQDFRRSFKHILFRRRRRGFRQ
Chain of Voltage-gated potassium channel subunit beta-2 (Rattus norvegicus) (P62483 whole entry, looked up): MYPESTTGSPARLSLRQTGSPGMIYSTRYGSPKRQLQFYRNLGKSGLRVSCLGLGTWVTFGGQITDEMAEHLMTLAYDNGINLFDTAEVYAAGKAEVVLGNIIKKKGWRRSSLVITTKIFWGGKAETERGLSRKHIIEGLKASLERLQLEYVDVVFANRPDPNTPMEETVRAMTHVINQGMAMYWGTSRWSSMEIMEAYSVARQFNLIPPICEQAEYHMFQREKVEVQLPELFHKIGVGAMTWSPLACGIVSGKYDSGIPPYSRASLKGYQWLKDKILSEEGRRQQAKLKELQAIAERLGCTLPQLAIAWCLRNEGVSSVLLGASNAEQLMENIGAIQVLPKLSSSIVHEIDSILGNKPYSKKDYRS

With `COC(=O)c1ccccc1NC(=O)C1CC(=O)N(c2ccc(F)cc2)C1` (centres undefined), the cell count in assay [1] was determined as 321. Moreover, the inhibition in assay [1] was 6.5% (inactive); in assay [3] it was -16.8% (inactive); in assay [7], 14.7% (inactive); in assay [8] it was 5.83% (inactive). In addition, in assay [2], the inhibition of aggregation is -18.4% (inactive). For the same molecule, the nuclei count in assay [2] came out at 115%; in assay [3] it was 134%. Besides, the fluorescence slope in assay [4] was -0.604 (inactive). In addition, the NADPH fluorescence slope in assay [5] is -3.1e-05 (inactive). In assay [6], the slope is 0.00375 (inactive).
Consider `Cc1ccc(Cn2c(SCCN3CCCCC3)nc3c2c(=O)[nH]c(=O)n3C)cc1`, for which the cell count in assay [1] turned out to be 575. For the same molecule, the inhibition in assay [1] was -6.4% (inactive); in assay [3] it was 29.9% (inactive); in assay [7] it was 3.78% (inactive); in assay [8] it was 32.9% (inactive). For the same molecule, the inhibition of aggregation in assay [2] is 5.6% (inactive). The nuclei count in assay [2] worked out at 71.5%; in assay [3], 100%. Further, the fluorescence slope in assay [4] was -0.577 (inactive). In assay [5], the NADPH fluorescence slope is -2.5e-05 (inactive). Besides, the slope in assay [6] is 0.00647 (inactive).
Take `N#CC1=C(SCC(=O)NC2CCCCC2)NC(=O)CC1c1ccco1` (centres undefined): the cell count in assay [1] stood at 709. The inhibition in assay [1] was -7.8% (inactive); in assay [3], -10.6% (inactive); in assay [7] it was 10.9% (inactive); in assay [8], 14% (inactive). Also, in assay [2], the inhibition of aggregation is -1.4% (inactive). Further, the nuclei count in assay [2] is 62%; in assay [3] it was 102%. Moreover, the fluorescence slope in assay [4] is -0.525 (inactive). Also, in assay [5], the NADPH fluorescence slope was -5.1e-05 (inactive). The slope in assay [6] is 0.00537 (inactive).
With `CCOC(=O)c1cc(-c2ccc(N)cc2)sc1N`, the cell count in assay [1] was determined as 588. In addition, the inhibition in assay [1] was 14.8% (inactive); in assay [3] it was 26.4% (inactive); in assay [7] it was -50.5% (inactive); in assay [8], -117% (inactive). In addition, the inhibition of aggregation in assay [2] is 24% (inactive). Besides, the results for the nuclei count in assay [2] and in assay [3] were 90.5% and 100%, respectively. In addition, the fluorescence slope in assay [4] is -0.433 (inactive). For the same molecule, in assay [5], the NADPH fluorescence slope is -7.7e-05 (inactive). Moreover, in assay [6], the slope was 0.00189 (inactive).
For the molecule `Cc1nc2ccccc2c2c1C(=O)N(CCC1=CCCCC1)C2=O`, the cell count in assay [1] was 410. For the same molecule, the inhibition was 1.6% (inactive) in assay [1], -54.2% (inactive) in assay [3], 11.5% (inactive) in assay [7] and 42.1% (inactive) in assay [8]. In addition, in assay [2], the inhibition of aggregation was -3.7% (inactive). In addition, the nuclei count in assay [2] amounted to 74.1%; in assay [3], 108%. Besides, in assay [4], the fluorescence slope is -0.407 (inactive). Also, the NADPH fluorescence slope in assay [5] was -4.4e-05 (inactive). In assay [6], the slope is 0.00396 (inactive).
Take `O=C(COc1ccc(Cl)cc1)NCc1nnc(SCC(=O)Nc2ccc3c(c2)OCCO3)o1`: the cell count in assay [1] stood at 375. Moreover, the inhibition in assay [1] was 0% (inactive); in assay [3] it was -9.1% (inactive); in assay [7], -4.54% (inactive); in assay [8] it was -2.34% (inactive). Moreover, in assay [2], the inhibition of aggregation is 4.2% (inactive). Moreover, the nuclei count in assay [2] worked out at 99.9%; in assay [3], 119%. The fluorescence slope in assay [4] is -0.359 (inactive). In addition, the NADPH fluorescence slope in assay [5] was -3.4e-06 (inactive). In addition, the slope in assay [6] is 0.00522 (inactive).
With `CCOC(=O)c1oc2cccc(OC(C)=O)c2c1C`, the cell count in assay [1] was found to be 306. Moreover, the inhibition in assay [1] is 8.1% (inactive); in assay [3], 24.5% (inactive); in assay [7], -33.6% (inactive); in assay [8], -89.8% (inactive). Also, the inhibition of aggregation in assay [2] was 11.2% (inactive). Also, the nuclei count stood at 97.4% in assay [2] and 85.9% in assay [3]. Further, the fluorescence slope in assay [4] is -0.607 (inactive). In addition, the NADPH fluorescence slope in assay [5] was -4.6e-05 (inactive). In addition, the slope in assay [6] was 0.00384 (inactive).
Turning to `CCCCn1c(CNC(=O)CCC)nc2ccccc21`, the cell count in assay [1] worked out at 635. The inhibition in assay [1] was 3.9% (inactive); in assay [3], -30.1% (inactive); in assay [7], 5.22% (inactive); in assay [8], 31.7% (inactive). For the same molecule, the inhibition of aggregation in assay [2] is -10.7% (inactive). For the same molecule, the nuclei count in assay [2] was determined as 124%; in assay [3] it was 116%. In addition, in assay [4], the fluorescence slope was -0.565 (inactive). In addition, in assay [5], the NADPH fluorescence slope is -4.3e-05 (inactive). Also, the slope in assay [6] is 0.00641 (inactive).
Consider `CCC(C)NC(=O)C1c2cc(OC)c(OC)cc2C(=O)N(C)C1c1ccc(OC)cc1` (centres undefined), for which the cell count in assay [1] is 455. In addition, the inhibition in assay [1] is -0.3% (inactive); in assay [3] it was 43.7% (inactive); in assay [7], -0.973% (inactive); in assay [8], 2.51% (inactive). Also, the inhibition of aggregation in assay [2] was 7.3% (inactive). Besides, the nuclei count in assay [2] was found to be 100%; in assay [3], 52.6%. The fluorescence slope in assay [4] is -0.539 (inactive). Further, in assay [5], the NADPH fluorescence slope was -8.1e-06 (inactive). Further, the slope in assay [6] is 0.00537 (inactive).
As to `CC1(C)NC(=O)N(CN2C(=O)NC(C)(C)C2=O)C1=O`, the cell count in assay [1] turned out to be 579. Besides, the inhibition in assay [1] is -7.9% (inactive); in assay [3], 28.8% (inactive); in assay [7], 7.1% (inactive); in assay [8], 9.34% (inactive). Moreover, the inhibition of aggregation in assay [2] is -22.5% (inactive). Also, the nuclei count amounted to 114% in assay [2] and 110% in assay [3]. Further, the fluorescence slope in assay [4] was -0.415 (inactive). For the same molecule, the NADPH fluorescence slope in assay [5] was -3.4e-05 (inactive). Also, the slope in assay [6] is 0.00531 (inactive).
On to `CC1CCCCC1NC(=O)c1nn(C)c(=O)c2ccccc12` (centres undefined), for which the cell count in assay [1] turned out to be 361. The inhibition in assay [1] is 0.7% (inactive); in assay [3], 13.7% (inactive); in assay [7], -1.74% (inactive); in assay [8], 2.78% (inactive). Besides, the inhibition of aggregation in assay [2] was 0.4% (inactive). For the same molecule, the nuclei count in assay [2] was determined as 105%; in assay [3], 88.6%. Besides, the fluorescence slope in assay [4] was -0.621 (inactive). The NADPH fluorescence slope in assay [5] is 1.8e-06 (inactive). Also, the slope in assay [6] is 0.00592 (inactive).
Turning to `O=C(O)CC(NC(=O)c1ccccc1NC(=O)c1ccccc1)C(=O)O` (centres undefined), in assay [1], the cell count turned out to be 284. Also, the inhibition was -0.3% (inactive) in assay [1], 22.6% (inactive) in assay [3], -6.91% (inactive) in assay [7] and -15.2% (inactive) in assay [8]. In addition, in assay [2], the inhibition of aggregation was 8.8% (inactive). Also, the values for the nuclei count in assay [2] and in assay [3] were 111% and 90%, respectively. For the same molecule, the fluorescence slope in assay [4] is -0.403 (inactive). In addition, the NADPH fluorescence slope in assay [5] is 1.9e-05 (inactive). Also, the slope in assay [6] is 0.00592 (inactive).
In the case of `CCn1c2ccccc2c2cc(Nc3cc(C)nc4ncnn34)ccc21`, the cell count in assay [1] stood at 513. Moreover, the inhibition in assay [1] is 8.5% (inactive); in assay [3] it was -104% (inactive); in assay [7] it was 68.5% (active); in assay [8], 87.2% (active). In addition, the inhibition of aggregation in assay [2] was 7.5% (inactive). Besides, the nuclei count in assay [2] amounted to 3%; in assay [3], 65.1%. The fluorescence slope in assay [4] is -0.527 (inactive). Also, in assay [5], the NADPH fluorescence slope is 7.4e-07 (inactive). Besides, in assay [6], the slope is 0.00558 (inactive).
With `Cc1cc(-n2c(C)cc(C(=O)CSc3nnnn3-c3ccc(Cl)cc3)c2C)no1`, the cell count in assay [1] stood at 415. The inhibition was 4.2% (inactive) in assay [1], -55.8% (inactive) in assay [3], 9.68% (inactive) in assay [7] and 13.2% (inactive) in assay [8]. In addition, in assay [2], the inhibition of aggregation is 2.2% (inactive). Further, the nuclei count in assay [2] was 94%; in assay [3], 109%. Also, the fluorescence slope in assay [4] was -0.403 (inactive). The NADPH fluorescence slope in assay [5] is -3.2e-05 (inactive). Besides, the slope in assay [6] was 0.00589 (inactive).
